Results published in PubChem BioAssay (EPA / NIEHS).
The source made the active and inactive calls. Rule for the calls: active = hit-call score of the fitted dose curve at least 0.9, where 1 is the maximum; inactive = score below 0.9.

read-out: Transforming Growth Factor (TGFA), TGFA (gene 7039); assay: LTEA_HepaRG_TGFA: Life Technologies and Expression Analysis (LTEA) Assay for Transforming Growth Factor (TGFA) using HepaRG (AID 2283532); settings: mRNA level, 48 h; actives raise or lower the signal
Summary of the method: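 Differentiated human HepaRG cells, plated 48 h then switched to serum-free induction medium, were exposed in duplicate for 48 h to 8-point half-log series from 100 uM in 0.5% DMSO. TGFA mRNA measured by qRT-PCR, normalized to ACTB/GAPDH/POLR2A, bidirectional fit versus DMSO.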

Question: Which outcome does the source give for `Cc1[nH]cnc1C[C@H]1CCc2c(C)c3ccccc3n2C1=O` here?
Answer: inactive

Question: For `Cc1ccc(N)cc1O`, which outcome is on record?
Answer: inactive

Question: For `COc1ccc(/C=C/S(=O)(=O)NC(=O)c2ccc(C)cc2Cl)cc1`, which outcome is on record?
Answer: inactive

Question: `Nc1ccc(Nc2ccccc2)cc1` was tested. Which outcome did it give?
Answer: inactive

Question: How did the outcome turn out when `CNS(=O)(=O)c1cc(C(=O)N2CCC(CCN3C4CCC3CC(n3c(C)nc5ccccc53)C4)(c3cccc(F)c3)CC2)c(Cl)cc1F` (configuration not stated) was run?
Answer: inactive

Question: `O=P(OC(CCl)CCl)(OC(CCl)CCl)OC(CCl)CCl` was tested. Which AC50 did it give?
Answer: 83.3 µM (active)

Question: How did the outcome turn out when `CC(C)c1cccc(C(C)C)c1N1C(=O)c2ccc(O)cc2C1=O` was run?
Answer: inactive

Question: How did the outcome turn out when `Oc1ccc2c(c1)-c1ccccc1C2` was run?
Answer: inactive

Question: With `CCOCCO` as the molecule, how does the outcome read?
Answer: inactive

Question: How did the outcome turn out when `C=CCCCCCCCCC(=O)O` was run?
Answer: inactive

Question: For `O=C(O)c1cccc(Oc2ccccc2)c1`, which outcome is on record?
Answer: inactive

Question: `CC(C)CC(C)(O)C#CC(C)(O)CC(C)C` (configuration not stated) was tested. Which outcome did it give?
Answer: inactive

Question: How did the outcome turn out when `CC1(C)C(=O)N(Br)C(=O)N1Br` was run?
Answer: inactive

Question: `C1=CCCC=CCCC=CCC1` was tested. Which outcome did it give?
Answer: inactive

Question: With `COc1cccc(-c2ccc(/C=C\CN3CCCCCC3)cc2Cl)c1` as the molecule, how does the AC50 read?
Answer: 74.4 µM (active)

Question: `CC(=O)OCCC(C)C` was tested. Which outcome did it give?
Answer: inactive

Question: Which outcome does the source give for `O=c1n(CC2CO2)c(=O)n(CC2CO2)c(=O)n1CC1CO1` (configuration not stated) here?
Answer: inactive

Question: `Cc1ccc(O)cc1` was tested. Which outcome did it give?
Answer: inactive

Question: How did the outcome turn out when `CCN(C(=O)c1cc(C)cc(OC[C@H](C)Nc2ccncc2)c1)C(C)C` was run?
Answer: inactive

Question: Which outcome does the source give for `COC(=O)c1c(Cl)c(Cl)c(C(=O)OC)c(Cl)c1Cl` here?
Answer: inactive

Question: `CC[C@H](C)C(=O)O[C@H]1C[C@@H](C)C=C2C=C[C@H](C)[C@H](CC[C@@H]3C[C@@H](O)CC(=O)O3)[C@H]21` was tested. Which outcome did it give?
Answer: inactive

Question: For `CC(C)=CCC/C(C)=C/CO`, which outcome is on record?
Answer: inactive
